# Assay results: PubChem BioAssay (NCATS)
# “And” between values parts separate entries of the source, which are not always exact repeats. Equal entries are not always repeated. Inconclusive results are not listed. Where a call stands in place of a potency, no number is given. Values without a mark were called inactive. The source made the active and inactive calls. The call rests on the fitted dose curve; in most records, active means well fitted curve in the direction sought with a large enough effect; inconclusive means small, poorly fitted or top-dose-only effect, or another doubt; inactive means no such curve, though single readings can be large; an effect the other way counts as inactive or inconclusive.
# What was measured:
# W2 = assay: qHTS profiling for inhibitors of Plasmodium falciparum proliferation (AID 504749); further: nearly all actives have a fitted effect of over 60% in size; conditions: P. falciparum in erythrocytes, SYBR Green DNA, 72 h; series mostly up to 28.7 µM
# In short: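 SYBR Green fluorescence of parasite DNA, read after lysis and overnight dark incubation, measured growth over 72 h in erythrocyte culture at 0.3% parasitemia and 2.5% hematocrit. Data normalised to DMSO and 0.29 uM artemisinin, with plate-drift correction.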
# HEK293 = assay: Cytotoxic Profiling of Annotated Libraries Using Quantitative High-Throughput Screening (AID 1296008); conditions: Five cell lines viability, CellTiter-Glo ATP luminescence, 48-72 h; max response: hits give low values; further: nearly all actives have a fitted effect of over 60% in size
# In short: (§1)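 Cytotoxicity was measured as CellTiter-Glo ATP luminescence, read after 10 min at room temperature. Compound treatment of the cells lasted 48 or 72 hr at 37 degrees Celsius in a qHTS format.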
# HaCat [1] = assay: as above; conditions: Five cell lines viability, CellTiter-Glo ATP luminescence, 48-72 h; max response: hits give low values
# In short: as §1
# KB-3-1 = assay: as above; conditions: Five cell lines viability, CellTiter-Glo ATP luminescence, 48-72 h; max response: hits give low values
# In short: as §1
# NIH3T3 [2] = assay: as above; conditions: Five cell lines viability, CellTiter-Glo ATP luminescence, 48-72 h; max response: hits give low values
# In short: as §1
# MCC-13 = assay: qHTS assay to identify novel small-molecules to repurpose for Merkel cell carcinoma treatment (AID 1296009); conditions: MCC and control cell lines, CellTiter-Glo viability, 72 h; series mostly up to 46 µM; further: nearly all actives have a fitted effect of over 60% in size
# In short: (§2)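 Cell viability, measured as CellTiter-Glo luminescence, was normalized between DMSO and no-cell wells. The cells had been exposed to 8- or 11-point compound dilutions for 72 hr at 37 degree celsius.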
# MKL-1 = assay: as above; conditions: MCC and control cell lines, CellTiter-Glo viability, 72 h; series mostly up to 46 µM
# In short: as §2
# MKL-2 = assay: as above; conditions: MCC and control cell lines, CellTiter-Glo viability, 72 h; series mostly up to 46 µM
# In short: as §2
# UISO = assay: as above; conditions: MCC and control cell lines, CellTiter-Glo viability, 72 h; series mostly up to 46 µM
# In short: as §2
# WaGa = assay: as above; conditions: MCC and control cell lines, CellTiter-Glo viability, 72 h; series mostly up to 46 µM
# In short: as §2
# C33A = assay: Primary qHTS to identify gynecologic anti-cancer compounds using libraries of approved drugs and bioactive compounds (AID 1345084); conditions: Gynecologic cancer cell panel viability, ATPlite luminescence, 48 h; series mostly up to 57.5 µM; further: nearly all actives have a fitted effect of over 55% in size
# In short: (§3)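 Cells, 1,000 per well, plated 16 h, then exposed 48 h at 37 C to compounds. Viability by ATPlite luminescence after 15 min at room temperature.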
# CAOV3 = assay: as above; conditions: Gynecologic cancer cell panel viability, ATPlite luminescence, 48 h; series mostly up to 57.5 µM
# In short: as §3
# CASKI = assay: as above; conditions: Gynecologic cancer cell panel viability, ATPlite luminescence, 48 h; series mostly up to 57.5 µM
# In short: as §3
# Es-2 = assay: as above; conditions: Gynecologic cancer cell panel viability, ATPlite luminescence, 48 h; series mostly up to 57.5 µM
# In short: as §3
# HeLa = assay: as above; conditions: Gynecologic cancer cell panel viability, ATPlite luminescence, 48 h; series mostly up to 57.5 µM
# In short: as §3
# MCC-26 = assay: qHTS assay to identify novel small-molecules to repurpose for Merkel cell carcinoma treatment (AID 1296009); conditions: MCC and control cell lines, CellTiter-Glo viability, 72 h; series mostly up to 46 µM; further: nearly all actives have a fitted effect of over 60% in size
# In short: as §2
# NIH3T3 [3] = assay: as above; conditions: MCC and control cell lines, CellTiter-Glo viability, 72 h; at 44.8 µM (top of the series)
# In short: as §2
# HACAT [4] = assay: as above; conditions: MCC and control cell lines, CellTiter-Glo viability, 72 h; at 44.8 µM (top of the series) unless noted
# In short: as §2
# Potency means the concentration at half of the fitted maximal effect.
smiles,measurement,setting,value
Nc1nc(N)c(-c2ccccc2)s1,Potency,W2,inactive
same,max response,HEK293,-1.75%
same,max response,HaCat [1],-10.8%
same,max response,KB-3-1,-0.967%
same,max response,NIH3T3 [2],2.51%
same,Potency,MCC-13,inactive
same,Potency,MKL-1,inactive
same,Potency,MKL-2,inactive
same,Potency,UISO,inactive
same,Potency,WaGa,inactive
same,Potency,C33A,inactive
same,Potency,CAOV3,inactive
same,Potency,CASKI,inactive
same,Potency,Es-2,inactive
same,Potency,HeLa,inactive
O[C@@H](c1cc(C(F)(F)F)nc2c(C(F)(F)F)cccc12)[C@H]1CCCCN1,Potency,HEK293,9.44 µM (active)
same,Potency,KB-3-1,25.9 µM (active)
same,Potency,MKL-1,21.1 µM (active)
same,Potency,MKL-2,2.99 µM (active)
same,Potency,UISO,23.7 µM (active)
same,Potency,C33A,28.2 µM (active)
same,Potency,CAOV3,20 µM (active)
CC(=O)OC[C@H]1O[C@@H](n2ncc(=O)[nH]c2=O)[C@H](OC(C)=O)[C@@H]1OC(C)=O,Potency,W2,inactive
same,Potency,HEK293,0.944 µM (active)
same,max response,HaCat [1],-1.52%
same,Potency,MCC-13,inactive
same,Potency,MCC-26,inactive
same,Potency,MKL-1,inactive
same,Potency,MKL-2,inactive
same,Potency,UISO,inactive
same,Potency,C33A,inactive
same,Potency,CAOV3,inactive
same,Potency,HeLa,inactive
O=c1[nH]c(=O)n([C@H]2C[C@H](O)[C@@H](CO)O2)cc1F,Potency,W2,inactive
same,Potency,HEK293,0.0299 µM (active)
same,Potency,HaCat [1],0.0084 µM (active)
same,Potency,NIH3T3 [2],0.006 µM (active)
same,Potency,WaGa,0.0335 µM (active)
same,Potency,CAOV3,1.58 µM (active)
same,Potency,HeLa,5.01 µM (active)
Oc1ccccc1C=NCc1ccccc1,Potency,W2,inactive
same,max response,HEK293,-3.05%
same,max response,HaCat [1],-1.46%
same,max response,KB-3-1,-4.65%
same,outcome,NIH3T3 [2],inactive
same,Potency,MCC-13,inactive
same,Potency,MCC-26,inactive
same,Potency,MKL-1,inactive
same,Potency,MKL-2,inactive
same,outcome,NIH3T3 [3],inactive
same,Potency,UISO,inactive
same,Potency,WaGa,inactive
same,Potency,C33A,inactive
same,Potency,CAOV3,inactive
same,Potency,CASKI,inactive
same,Potency,Es-2,inactive
same,Potency,HeLa,inactive
CCc1nn(CCCN2CCN(c3cccc(Cl)c3)CC2)c(=O)n1CCOc1ccccc1,max response,KB-3-1,3.08% and -5.51%
same,Potency,MCC-13,inactive
same,Potency,C33A,inactive
same,Potency,CAOV3,inactive
same,Potency,CASKI,inactive
same,Potency,Es-2,inactive
CN1CCC[C@@H]1CCO[C@](C)(c1ccccc1)c1ccc(Cl)cc1,Potency,W2,13.5 µM (active)
same,Potency,HEK293,15 µM (active)
same,Potency,HaCat [1],26.6 µM (active)
same,max response,KB-3-1,-2.14%
same,Potency,MCC-26,inactive
same,Potency,MKL-1,23.7 µM (active)
same,Potency,MKL-2,9.44 µM (active)
same,Potency,UISO,21.1 µM (active)
same,Potency,HeLa,inactive
CCO[C@@H]1O[C@H](C(COCc2ccccc2)OCc2ccccc2)[C@H](OCc2ccccc2)[C@H]1O (some centres not stated),Potency,HEK293,16.8 µM (active)
same,max response,KB-3-1,-15.4%
same,Potency,MCC-13,inactive
same,Potency,MCC-26,inactive
same,Potency,MKL-1,inactive
same,Potency,WaGa,26.6 µM (active)
same,Potency,C33A,inactive
same,Potency,CASKI,inactive
O=C1c2cccc3c2[C@H](CCC3)CN1[C@@H]1CN2CCC1CC2,Potency,HEK293,21.1 µM (active)
same,max response,HaCat [1],-46%
same,max response,KB-3-1,-11.9%
same,Potency,MCC-13,inactive
same,Potency,MCC-26,inactive
same,Potency,MKL-1,inactive
same,Potency,MKL-2,inactive
same,Potency,UISO,inactive
same,Potency,WaGa,inactive
same,Potency,C33A,inactive
same,Potency,CAOV3,inactive
same,Potency,CASKI,inactive
same,Potency,Es-2,inactive
same,Potency,HeLa,inactive
Cc1ccc(S(=O)(=O)NC(=O)NC2CCCC2)cc1,Potency,W2,inactive
same,max response,HEK293,-5.76%
same,max response,HaCat [1],2.64%
same,max response,KB-3-1,5.86%
same,max response,NIH3T3 [2],3.93%
same,Potency,MCC-13,inactive
same,Potency,MCC-26,inactive
same,Potency,MKL-1,inactive
same,Potency,MKL-2,inactive
same,Potency,UISO,inactive
same,Potency,WaGa,inactive
same,Potency,C33A,inactive
same,Potency,CAOV3,inactive
same,Potency,CASKI,inactive
same,Potency,Es-2,inactive
same,Potency,HeLa,inactive
O=C(Nc1ncc([N+](=O)[O-])s1)c1cccs1,Potency,W2,inactive
same,Potency,HEK293,15 µM (active)
same,max response,HaCat [1],-23.3%
same,Potency,MCC-26,inactive
same,Potency,WaGa,26.6 µM (active)
same,Potency,C33A,inactive
same,Potency,CAOV3,inactive
Oc1ccc(Cl)cc1Cc1cc(Cl)ccc1O,Potency,HEK293,21.1 µM (active)
same,Potency,MCC-26,inactive
same,Potency,MKL-1,23.7 µM (active)
same,Potency,MKL-2,11.9 µM (active)
same,Potency,CASKI,inactive
same,Potency,Es-2,inactive
same,Potency,HeLa,inactive
CCOC(=O)[C@@](C)(N)Cc1ccc(O)c(O)c1,Potency,HEK293,18.8 µM (active)
same,outcome,HaCat [1],inactive
same,max response,KB-3-1,-9.02%
same,outcome,HACAT [4],inactive
same,Potency,MCC-13,inactive
same,Potency,Es-2,inactive
same,Potency,HeLa,inactive
CN=C(N)NCCC[C@H](N)C(=O)O,max response,KB-3-1,-24.2% and -3.13% and -1.75%
